Hits are enriched below; roughly 4.2% of the tested compounds scored in any of these assays.
esBAF inh: SWI/SNF esBAF complex inhibition. AID 602393. reporter increase, % at 12.5 µM. mouse ES cells, Bmi1-luciferase knock-in reporter, 24 h; 100% = twice the neutral-well signal. 350,000 compounds, 2% hits; in the data active = activation above about 40%; inconclusive = no clear call, values can overlap the other calls;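 note: 0% = median of the plate's neutral control wells and 100% = double that signal; a rise in the Bmi1 reporter signal indicates esBAF inhibition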
FXN GAA850 act: frataxin GAA850 promoter activation. 360,000 compounds, 0.56% hits. AID 540364. HEK293 lucGAA850 FXN promoter luciferase reporter, 24 h; percent of 10 µM SAHA response. activation, % at 6 µM;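 active = activation above the average of all compounds screened plus 3 SD, cutoff fixed separately per campaign, cut at about 7.5% in these data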;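 note: 0% = DMSO wells and 100% = 10 µM SAHA wells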
MITF act: increases MITF-driven TRPM1 promoter luciferase signal; SK-MEL-5 TRPM1-promoter luciferase, 24 h; % of positive control, neutral wells = 0; activation, % at 12.5 µM; 300,000 compounds, 0.75% hits;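 active = mean activation of at least 80% with every replicate also reaching 80%; inconclusive = mean reaches 80% but some replicate falls short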;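 note: 0% = neutral control wells and 100% = parthenolide positive control wells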
AHR act: activators of human aryl hydrocarbon receptor. P35869. AHR-responsive luciferase reporter cells, luminescence. activation, % at 5 µM. 320,000 compounds, 2.5% hits. AID 2796; in the data active = activation above about 47%;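 note: 0% = vehicle wells and 100% = reference agonist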
Target sequence (P35869 whole entry, looked up): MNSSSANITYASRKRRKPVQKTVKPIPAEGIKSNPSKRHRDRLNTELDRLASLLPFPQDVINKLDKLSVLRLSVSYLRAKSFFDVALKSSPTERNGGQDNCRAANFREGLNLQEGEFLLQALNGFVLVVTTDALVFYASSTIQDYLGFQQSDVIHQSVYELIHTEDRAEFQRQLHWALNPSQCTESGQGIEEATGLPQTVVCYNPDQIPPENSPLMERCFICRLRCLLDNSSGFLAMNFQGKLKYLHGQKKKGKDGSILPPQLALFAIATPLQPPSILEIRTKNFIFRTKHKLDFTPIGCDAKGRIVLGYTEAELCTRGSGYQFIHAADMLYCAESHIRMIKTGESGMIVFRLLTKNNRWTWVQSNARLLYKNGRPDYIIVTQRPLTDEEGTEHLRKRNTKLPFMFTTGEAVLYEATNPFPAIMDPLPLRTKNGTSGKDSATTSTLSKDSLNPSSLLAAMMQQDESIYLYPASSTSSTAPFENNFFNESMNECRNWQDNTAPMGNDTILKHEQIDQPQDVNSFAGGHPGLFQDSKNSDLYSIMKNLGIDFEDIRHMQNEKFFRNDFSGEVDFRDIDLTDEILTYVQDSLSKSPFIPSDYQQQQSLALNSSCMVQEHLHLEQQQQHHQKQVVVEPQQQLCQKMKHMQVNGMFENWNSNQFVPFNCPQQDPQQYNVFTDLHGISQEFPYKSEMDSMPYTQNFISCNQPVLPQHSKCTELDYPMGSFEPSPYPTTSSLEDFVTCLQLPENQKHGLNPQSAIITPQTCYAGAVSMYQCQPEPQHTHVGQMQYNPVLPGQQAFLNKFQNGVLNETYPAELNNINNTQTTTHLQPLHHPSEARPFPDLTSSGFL
Wnt act: activates Wnt/beta-catenin signaling in a reporter cell assay; 300,000 compounds, 1.2% hits; activation, % at 9.35 µM; activator, plate reader; in the data active = activation above about 30%, passing the limit was not always enough; inconclusive = no clear call, values can overlap the other calls;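 note: 0% = neutral control wells and 100% = positive control wells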
* marks the source's active call; other numbers are inactive results; ? = inconclusive; · = not tested or not shown.

SMILES | esBAF inh | FXN GAA850 act | MITF act | AHR act | Wnt act
C[C@@H]1CN([C@@H](C)CO)C(=O)c2ccccc2-c2ccccc2CO[C@H]1CN(C)S(=O)(=O)c1ccc(C(F)(F)F)cc1 | 0.1 | · | · | · | ·
CC(=O)c1ccc2c(c1)Cc1cc(C(C)=O)ccc1-2 | · | 6.0 | 93.0* | 2.2 | 45.8*
Cc1noc(C)c1NC(=O)N(C)C[C@@H]1Oc2ncc(C#CC3CC3)cc2C(=O)N([C@@H](C)CO)C[C@@H]1C | -2.9 | -0.7 | · | · | -1.0
C[C@@H]1CN([C@@H](C)CO)C(=O)c2cc(NC(=O)c3ccncc3)ccc2O[C@@H](C)CCCCO[C@@H]1CN(C)S(=O)(=O)c1cccs1 | -4.6 | · | · | · | ·
CC1(CCc2ccccc2)NC(=S)N(c2ccccc2)N1 (configuration not stated) | · | 2.9 | 8.6 | 1.9 | 3.9
CN(C)CC(=O)Nc1ccc2c(c1)[C@@H]1C[C@@H](CC(=O)NCCc3ccccc3)O[C@@H](CO)[C@@H]1O2 | -3.2 | · | · | · | ·
Cc1nc(Nc2ccc(Cl)cc2)c2oc3ccccc3c2n1 | -9.7 | -0.2 | -8.6 | 78.4* | -0.4
CN(C)C=Nc1ccc2nc3c(cc2c1)[nH]c1ccccc13 | 2.5 | 9.2* | 68.1 | 70.9* | 39.1*
CCOC(=O)Cc1csc(NC(=O)c2cccs2)n1 | 63.5* | 1.9 | 65.6 | -0.2 | ·
COc1ccc(CC(=O)N/N=C/c2c(C)n(C)c3ccccc23)cc1OC | · | -2.5 | · | 47.9* | -0.5
O=C(Nc1cccc(F)c1)C1CCCN(C(=O)c2ccc(Cl)cc2)C1 (configuration not stated) | 7.0 | 1.2 | 13.4 | 50.9* | 5.0
COc1ccc(OCc2cc(C(=O)NCC(C)Oc3cccnc3)no2)c(Cl)c1 (configuration not stated) | 70.1* | 4.9 | 23.5 | 9.4 | 5.2
COc1ccc(-c2cccc(-c3cc(=O)oc4cc(OC)cc(OC)c34)c2)cc1 | -10.8 | -0.3 | -66.3 | · | -3.5
C[C@@H](O)C#Cc1ccc([C@@H]2[C@@H](CO)N3CCCCN(C(=O)c4ccc5c(c4)OCO5)C[C@H]23)cc1 | -3.4 | · | · | · | ·
Nc1nc2ccc(OC(F)(F)F)cc2s1 | 43.0* | 2.2 | 40.8 | 15.7 | 10.9
CCCn1cnc2c(SCc3ccccc3)nc(N)nc21 | · | 5.8 | 18.0 | · | 11.5
Cc1ccc(-c2csc(NC(=O)c3ccco3)n2)cc1C | 46.8* | 5.1 | · | 1.2 | 40.9*
CC(C)Cc1nnc(NC(=O)C23CC4CC(CC(C4)C2)C3)s1 | 15.4 | 0.3 | 4.4 | 2.7 | -1.2
N#C/C(=C\c1ccc(OCc2ccccc2)cc1)C(N)=O | · | 2.5 | 63.1 | 2.0 | 40.9*
CSc1nsc(SCC(=O)Nc2ccc(NC(C)=O)cc2)n1 | 11.9 | 0.8 | 12.8 | 14.4 | 2.3
CC(=O)C1=C(C)NC(SCC(=O)c2cc(Cl)ccc2Cl)=C(C#N)C1c1ccco1 (configuration not stated) | · | 5.0 | -8.0 | 83.3* | -2.1
O=C(O)C(Cc1c[nH]c2ccccc12)N1C(=O)c2ccccc2C1=O (configuration not stated) | · | 2.3 | -11.6 | 4.5 | 43.5*
Cc1nc2ccc(S(=O)(=O)Nc3cc(-c4nc5cccnc5s4)ccc3C)cc2s1 | 61.0* | 1.4 | · | 53.1* | 18.2
CCc1ccc(NC(=O)Nc2ccc3c(c2)CCC3)cc1 | 52.7* | 5.2 | 50.6 | 4.3 | 10.0
O=C(Nc1ccc2ccccc2c1)c1cc(F)c(F)cc1Cl | 78.0* | 1.9 | · | -2.8 | 15.0
SMILES | esBAF inh | FXN GAA850 act | MITF act | AHR act | Wnt act
CC(C)(C)c1ccc(C(=O)c2c[nH]c(C(=O)NCc3cccnc3)c2)cc1 | 55.0* | -0.9 | · | 5.2 | ·
C[C@@H]1CCCCO[C@H](CN(C)C(=O)Nc2cccc3ccccc23)[C@H](C)CN([C@@H](C)CO)C(=O)c2cc(NC(=O)CCC(F)(F)F)ccc2O1 | 45.5* | · | · | · | ·
O=C1CCC(c2ccccc2)c2ccccc21 (configuration not stated) | 1.7 | 1.5 | · | -3.5 | 51.8*
Cc1ccc(S(=O)(=O)NC2=C(N3CCN(c4ccccc4F)CC3)C(=O)c3ccccc3C2=O)cc1 | 37.0 | 1.6 | -5.7 | 6.9 | -0.5
Cc1c(C(=O)Nc2nonc2-c2ccc(F)cc2)oc2ccc(F)cc12 | -6.1 | 1.6 | -9.8 | 33.4 | -2.0
N#CC1CC(c2ccccc2)=NN1c1ccccc1[N+](=O)[O-] (configuration not stated) | 51.7* | 4.2 | 14.0 | 44.1 | 9.7
COc1cc(-c2nc3ccc4ccccc4c3c3c2CCC3)ccc1O | · | 0.0 | 3.8 | 71.6* | -2.6
Cc1cc(Cl)ccc1OCC(=O)OCC(=O)Nc1ccc(Cl)cn1 | 5.7 | 0.0 | · | · | -1.5
CCn1c2ccc(F)cc2c2nc3ccccc3nc21 | · | 6.8 | 3.8 | 58.5* | -3.3
CC(C)NC(=O)N(C)C[C@@H]1Oc2ccc(NC(=O)NC3CCCCC3)cc2C(=O)N([C@H](C)CO)C[C@@H]1C | -2.0 | · | · | · | ·
COC(=O)C1CCN(C(=O)c2ccc3nc(-c4cccc(OC)c4)oc3c2)CC1 | · | 7.4 | -1.2 | 9.7 | 32.3*
O=C(/C=C/c1ccc(Br)o1)Nc1nccs1 | · | 3.5 | 52.3 | 37.3 | 42.6*
COc1ccc2c(c1)oc1c(SCc3nc4ccccc4[nH]3)nc(C)nc12 | 68.2* | 6.3 | 49.0 | 53.6* | 13.2
Cn1c(=NC(=O)C2CCCCC2)sc2cc([N+](=O)[O-])ccc21 | · | -0.2 | 4.7 | 1.7 | 1.0
COC(=O)c1ccc(CN2C(=O)NC3(CCC(C)CC3)C2=O)cc1 (configuration not stated) | 43.9* | 6.4 | 47.8 | -0.7 | 5.0
CC(=O)NCc1ccc(-c2nc3ccccc3s2)cc1 | -12.6 | 3.3 | -1.3 | 0.2 | 14.1
Clc1ccc(-c2nnc(-c3ccccc3)c(-c3c[nH]c4ccccc34)n2)cc1 | 1.0 | 3.8 | 9.8 | 50.8* | -1.5
CC(=O)c1ccc(NC(=O)c2cccs2)cc1 | 32.0 | 3.3 | 58.1 | -0.2 | 15.4
COc1ccc(OC)c(NC(=O)c2oc3ccccc3c2NC(=O)C2CC2)c1 | -7.8 | 2.8 | -9.1 | 10.9 | -0.7
Cc1noc(C)c1S(=O)(=O)Nc1ccc2c(c1)C(=O)N([C@@H](C)CO)C[C@@H](C)[C@H](CN(C)C(=O)Nc1ccc(F)cc1)O2 | -3.0 | · | · | · | ·
CO[C@@H]1CN(C)C(=O)c2cc(NC(=O)c3cnccn3)ccc2OC[C@H](C)N(C(C)=O)C[C@@H]1C | -1.2 | · | · | · | ·
O=C(NNC(=O)c1cc2cc3ccccc3nc2s1)c1cccc(Cl)c1 | -1.5 | 0.6 | -3.3 | 48.4* | -1.7
O=C(Nn1c(-c2ccncc2)nc2ccccc2c1=O)c1ccc(Br)cc1 | · | 2.6 | 8.1 | 0.5 | -1.2
Cc1cccc(N=c2c([N+](=O)[O-])nn(-c3ccc(Cl)cc3)n2O)c1 | · | 0.2 | 6.1 | 61.7* | 6.1
COC(=O)C1CCN(C(=O)c2ccc3nccnc3c2)CC1 | -4.5 | -1.0 | -1.3 | · | 0.0
Fc1ccccc1-c1nc(-c2cnccc2C(F)(F)F)no1 | 8.7 | 2.5 | 24.8 | -1.1 | 8.7
CO[C@H](CN(C)S(=O)(=O)c1ccc(F)cc1)[C@@H](C)CN(C(=O)Nc1ccccc1F)[C@H](C)CO | 10.1 | · | · | · | ·
CCC(=O)N(C)C[C@H]1Oc2ncc(/C=C/c3ccccc3)cc2C(=O)N([C@@H](C)CO)C[C@@H]1C | -1.1 | · | · | · | ·

Screening data as filed in PubChem BioAssay.
